The supplement of paper PMC13380429
Where a name gives a salt, the structure may show the parent alone.

Tested on: Vero E6 infected with SARS-CoV-2
Assay: inhibition of SARS-CoV-2 cytopathic effect; higher = more antiviral protection, active = above 15
Conditions: 48 h

Measured: inhibition of SARS-CoV-2 cytopathic effect

CC(C(=O)O)c1ccc2c(c1)CC(=O)c1ccccc1S2 (stereo not given) [zaltoprofen]
inactive: 1 nM 1.83% | 8.33 nM 2.8% | 100 nM 3.97% | 833.33 nM 0.28% | 10000 nM 1.17%

CN(C)CCOc1ccc(/C(=C(/CCCl)c2ccccc2)c2ccccc2)cc1 [Toremifene citrate]
inactive: 1 nM 0.8% | 8.33 nM 0.55% | 100 nM -0.55% | 833.33 nM 0.65% | 10000 nM 3.86%

CC(C(=O)O)c1ccc(C(=O)c2cccs2)cc1 (stereo not given) [suprofen]
inactive: 1 nM 2.14% | 8.33 nM 0.24% | 100 nM -0.86% | 833.33 nM -2.28% | 10000 nM -2.92%

CN(C)C(=O)COC(=O)Cc1ccc(OC(=O)c2ccc(NC(=N)N)cc2)cc1 [camostat-mesilate]
inactive: 1 nM 3.69% | 8.33 nM -0.38% | 100 nM 1.74% | 833.33 nM 1.93% | 10000 nM -2.24%

CNC(=O)c1c(I)c(NC(C)=O)c(I)c(C(=O)O)c1I [iothalamic-acid-d3]
inactive: 1 nM -5.17% | 8.33 nM -2.14% | 100 nM -1.59% | 833.33 nM 0.31% | 10000 nM -1.65%

CCC(COC(=O)c1cc(OC)c(OC)c(OC)c1)(c1ccccc1)N(C)C (stereo not given) [trimebutine]
inactive: 1 nM -4.71% | 8.33 nM -2.14% | 100 nM -2.65% | 833.33 nM -0.31% | 10000 nM 2.51%

Clc1ccc2c(c1)CCc1cccnc1C2=C1CCNCC1 [desloratadine]
inactive: 1 nM 5.47% | 8.33 nM 2% | 100 nM 3.51% | 833.33 nM -0.44% | 10000 nM -5.42%
